From PubChem
T cruzi growth-1 – inhibitors of T. cruzi proliferation | T. cruzi beta-gal in NIH3T3, GalScreen luminescence, 90 h | inhibition, % at 8.34 µM | actives 5.9% (n = 77,000) | AID 624255;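 active = mean inhibition above about 93%, with at least 55% of replicates each passing it, limit read from the data, passing the limit was not always enough; inconclusive = only one of those two conditions holds; inactive = neither condition holds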
Pf Dd2 inh – P. falciparum Dd2 growth inhibition; actives 2.3% (n = 94,000); activity change, % at 10 µM; SYBR Green, 72 h; active compounds read low; in the data active = activity change below about -80%; inconclusive = no clear call, values can overlap the other calls
C diff growth – C. difficile growth inhibition; AID 1259249; actives 0.25% (n = 86,000); Clostridium difficile clinical isolate growth, OD600, 24 h; active compounds read low; growth activity, negative = inhibition, % at 16 µg/mL (by protocol);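 active = mean growth activity at or below -80% and every replicate also at or below -80%; inconclusive = mean at or below -80% but some replicate above -80%; inactive = mean growth activity above -80%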
T cruzi growth-2 – blocks T. cruzi growth in NIH3T3 host cells; shares compounds with T cruzi growth-1; AID 651739; actives 72% (n = 5,600); T. cruzi beta-gal in NIH3T3, GalScreen luminescence, 90 h; inhibition, % at 8.35 µM;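 active = mean replicate inhibition above about 95% and at least 55% of replicates individually reaching it, limit read from the data; inconclusive = only one of the two criteria is met; inactive = neither criterion is met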
T cruzi growth-3 – inhibitors of T. cruzi proliferation. shares compounds with T cruzi growth-1. T. cruzi beta-gal in NIH3T3, GalScreen luminescence, 90 h. inhibition, % at 2.09 µM. actives 21% (n = 5,600). AID 651740;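 active = mean inhibition above about 95%, with at least 55% of replicates also reaching it, limit read from the data; inconclusive = meets just one of the two conditions; inactive = meets neither condition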
NIH3T3 tox – kills mouse NIH/3T3 fibroblasts; actives 14% (n = 5,600); AID 651742; shares compounds with T cruzi growth-1; NIH/3T3 viability, CellTiter-Glo ATP luminescence, 90 h; cytotoxicity (signal decrease), % at 8.35 µM;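 active = mean signal decrease across replicates above about 35% based on untreated-well scatter, with enough replicates individually passing, limit read from the data; inconclusive = no rule stated though some were filed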
NIH3T3 tox 2 – kills mouse NIH/3T3 fibroblasts | shares compounds with T cruzi growth-1 | NIH/3T3 viability, CellTiter-Glo ATP luminescence, 90 h | inhibition, % at 24.9 µM | actives 56% (n = 5,600) | AID 651744;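 active = mean loss of cell viability signal at or above a set limit, and enough replicates individually reaching it; inconclusive = meets only the mean limit or only the replicate share; inactive = meets neither condition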
Each line names hits and unclear results; the compound was inactive in the other large screens (follow-up assays come after a bar, where shown). In the library only some 6.8% were active in any assay of this set; here they are far more common.

C[C@H](CO)N1C[C@H](C)[C@@H](CN(C)C(=O)c2ccccc2)OCCCC[C@H](C)Oc2ccc(NS(=O)(=O)c3ccccc3)cc2C1=O	none (no result: C diff growth)
COc1ccc2c3c(n(C)c2c1)[C@@H](CO)N(Cc1cccnc1)CC31CCN(C(=O)NC(C)C)CC1	none (no result: T cruzi growth-1)
CN1CCN(C(=O)C[C@@H]2CC[C@@H]3[C@@H](COc4ccc(NC(=O)C5CCCCC5)cc4C(=O)N3C)O2)CC1	none
C[C@H]1CN([C@@H](C)CO)C(=O)c2cc(NS(=O)(=O)c3ccccc3)ccc2O[C@@H]1CN(C)Cc1ccncc1	none
O=C(C[C@H]1CC[C@@H]2[C@H](COC[C@@H](O)CN2Cc2cccc(C(F)(F)F)c2)O1)NCc1ccc(Cl)cc1	T cruzi growth-1 178 | T cruzi growth-2 109 | T cruzi growth-3 inactive | NIH3T3 tox 47 | NIH3T3 tox 2 56
O=C(C1CCCC1)N1C[C@H]2[C@@H](c3ccccc31)[C@H](CO)N2C(=O)c1ccccc1F	T cruzi growth-1 100 | T cruzi growth-2 inactive | T cruzi growth-3 inactive | NIH3T3 tox inactive | NIH3T3 tox 2 inconclusive
N#C[C@@H]1[C@H](c2ccc(C#CC3CCCCC3)cc2)[C@@H](CO)N1C(=O)Cc1ccccn1	T cruzi growth-1 98.7 | T cruzi growth-2 96.0 | T cruzi growth-3 102.7 | NIH3T3 tox inactive | NIH3T3 tox 2 98.6
Cc1ccccc1-c1ccc([C@H]2[C@@H](CO)N3CCCCN(C(=O)Nc4ccc(F)cc4)C[C@@H]23)cc1	T cruzi growth-1 104.1 | T cruzi growth-2 106.8 | T cruzi growth-3 inactive | NIH3T3 tox inactive | NIH3T3 tox 2 55.6
C[C@H]1CN([C@@H](C)CO)C(=O)c2cccc(NS(=O)(=O)c3cn(C)cn3)c2O[C@H]1CN(C)S(=O)(=O)c1ccccc1	none
COCCNC(=O)C[C@@H]1CC[C@H](NC(=O)NC2CCCC2)[C@H](CO)O1	none (no result: T cruzi growth-1)
O=S(=O)(c1cccs1)N1CCCCN2[C@H](CO)[C@@H](c3ccc(Br)cc3)[C@@H]2C1	none
C[C@H](CO)N1C[C@H](C)[C@H](CN(C)Cc2ccc(C(F)(F)F)cc2)Oc2c(NC(=O)Nc3ccc4c(c3)OCO4)cccc2C1=O	none
C[C@@H]1CCCCO[C@@H](CN(C)Cc2ccncc2)[C@H](C)CN([C@@H](C)CO)C(=O)c2cc(NC(=O)Nc3ccc(C(F)(F)F)cc3)ccc2O1	none
CCCNC(=O)[C@H]1[C@H](CO)[C@H]2Cn3c(ccc(-c4cccc(F)c4)c3=O)[C@@H]1N2C(C)=O	none
C[C@H](CO)N1C[C@H](C)[C@H](CN(C)S(C)(=O)=O)Oc2cc(C3=CCCCC3)ccc2S1(=O)=O	none
COc1cccc(S(=O)(=O)N[C@H]2CC[C@H](CCn3cc(-c4ccccn4)nn3)O[C@@H]2CO)c1	none
COc1ccc2c3c([nH]c2c1)[C@H](CO)N(C)CC31CCN(S(=O)(=O)c2ccc(C)cc2)CC1	none (no result: T cruzi growth-1)
C[C@@H]1CN([C@H](C)CO)C(=O)c2cc(NS(=O)(=O)c3ccc(Cl)cc3)ccc2O[C@@H](C)CCCCO[C@@H]1CN(C)S(=O)(=O)c1ccc(Cl)cc1	T cruzi growth-1 inconclusive | T cruzi growth-2 99.7 | T cruzi growth-3 112.0 | NIH3T3 tox inactive | NIH3T3 tox 2 inconclusive
C[C@H]1CCCCO[C@@H](CN(C)Cc2ccncc2)[C@@H](C)CN([C@@H](C)CO)C(=O)c2cc(NC(=O)Nc3ccc(C(F)(F)F)cc3)ccc2O1	T cruzi growth-1 101 | T cruzi growth-2 97 | T cruzi growth-3 114 | NIH3T3 tox inactive | NIH3T3 tox 2 70
COc1ccc(S(=O)(=O)N(C)C[C@@H]2OCCCC[C@@H](C)Oc3ccc(NC(=O)Nc4ccccc4)cc3C(=O)N([C@H](C)CO)C[C@H]2C)cc1	T cruzi growth-1 103.9 | T cruzi growth-2 104.2 | T cruzi growth-3 inactive | NIH3T3 tox inactive | NIH3T3 tox 2 inactive
COc1ccccc1C#Cc1ccc([C@@H]2[C@H](C#N)N(C(=O)C3CC3)[C@H]2CO)cc1	none
C[C@@H]1CN([C@H](C)CO)C(=O)c2cc(C#CC3CCCC3)cnc2O[C@H]1CN(C)S(=O)(=O)c1cccc(F)c1	T cruzi growth-1 inconclusive | T cruzi growth-2 104 | T cruzi growth-3 inactive | NIH3T3 tox inactive | NIH3T3 tox 2 77
C[C@H](CO)N1C[C@H](C)[C@H](CN(C)C(=O)CCC(F)(F)F)OCCCC[C@H](C)Oc2ccc(NS(=O)(=O)c3ccc(Cl)cc3)cc2C1=O	T cruzi growth-1 103 | T cruzi growth-2 109 | T cruzi growth-3 inactive | NIH3T3 tox inactive | NIH3T3 tox 2 inactive
COc1ccccc1-c1ccc2c(c1)O[C@@H](CN(C)C)[C@@H](C)CN([C@@H](C)CO)S2(=O)=O	none
Cc1cccc(-c2ccc([C@@H]3[C@H]4CN(C(=O)Cc5ccccn5)CC(=O)N4[C@H]3CO)cc2)c1	none (no result: T cruzi growth-1)
O=C(C[C@@H]1CC[C@H]2[C@@H](COC[C@H](O)CN2Cc2cccc(F)c2)O1)NCCc1ccncc1	none (no result: C diff growth)
Cc1noc(C)c1NC(=O)Nc1ccc2c(c1)CC(=O)N([C@@H](C)CO)C[C@H](C)[C@@H](CN(C)Cc1ccc(-c3ccccc3)cc1)O2	none
C[C@@H]1CN([C@H](C)CO)S(=O)(=O)c2ccc(C#Cc3ccccn3)cc2O[C@H]1CN(C)Cc1ccccc1	T cruzi growth-1 106 | T cruzi growth-2 104 | T cruzi growth-3 inactive | NIH3T3 tox inactive | NIH3T3 tox 2 99
C[C@@H]1CN([C@@H](C)CO)S(=O)(=O)c2ccc(C3=CCCC3)cc2O[C@H]1CN(C)C(=O)CN(C)C	none
COc1ccc(CN(C)C[C@H]2Oc3ccc(NS(=O)(=O)c4ccc(C)cc4)cc3CC(=O)N([C@H](C)CO)C[C@H]2C)cc1	T cruzi growth-1 115 | T cruzi growth-2 108 | T cruzi growth-3 inactive | NIH3T3 tox inactive | NIH3T3 tox 2 inconclusive
C[C@@H]1CN([C@@H](C)CO)C(=O)c2ccccc2-c2ccccc2CO[C@H]1CN(C)S(=O)(=O)c1ccc(C(F)(F)F)cc1	T cruzi growth-1 114 | T cruzi growth-2 103 | T cruzi growth-3 inactive | NIH3T3 tox inactive | NIH3T3 tox 2 30
C[C@H](CO)N1C[C@H](C)[C@@H](CN(C)S(C)(=O)=O)OCc2ccccc2-c2ccccc2C1=O	none
